In all, about 6,200 compounds went through this assay and about 2,900 (47%) were called active. Cut-off read from the data, not from the text of the source: active = inhibition above about 50%; inactive = the rest. The set was probably picked from earlier hits. This is one part of the list.
Assay: Mycobacterium tuberculosis growth inhibition, primary screen (AID 1259343)
Conditions: inhibition: at 10 µM, hits give high values; outcome: 10 uM

Row | SMILES | inhibition
1 | CC(C)Oc1ncc(C(=O)N2CCc3ccc(O)cc3C2)cc1Cl | 33.5% (inactive)
2 | Clc1ccc(-c2csc(-c3cnccn3)n2)s1 | 17.5% (inactive)
3 | Cc1ccccc1CCC1CCCN(Cc2nnc(-c3ccco3)o2)C1 (stereo not drawn) | 2.39% (inactive)
4 | O=S(=O)(/C=C/c1ccccc1)NC1CCCCC1 | 17% (inactive)
5 | N#Cc1c(NC(=O)c2ccco2)sc2c1CCCCC2 | -3.03% (inactive)
6 | Cc1ccc(-c2nc(C)sc2CC(=O)NC(C)C2CC2)cc1 (stereo not drawn) | 33.3% (inactive)
7 | Cn1nc(CC(=O)NC2CCC3CCCCC3C2)c2ccccc2c1=O (stereo not drawn) | 14.5% (inactive)
8 | C=CCn1cnnc1SCC(=O)Nc1ccc(Br)c(C)c1 | 101% (active)
9 | COCCCC1CCN(Cc2nc(Cc3ccccc3Cl)no2)CC1 | 29.1% (inactive)
10 | O=C(NCCC12CC3CC(CC(C3)C1)C2)c1ccc2c(=O)n3c(nc2c1)CCCCC3 | 67% (active)
11 | S=C1Nc2ccccc2C2CC=NN12 (stereo not drawn) | 55.7% (active)
12 | CC(C)(C)c1ccc(-c2ccnc3nc(N4CCN(C(=O)c5ccc([N+](=O)[O-])o5)CC4)nn23)cc1 | 74.3% (active)
13 | COc1cccc(-c2ccccc2NC(=O)C2CCN(CC3CCCCC3)CC2)c1 | 89.8% (active)
14 | CC/C=C(/C)C(=O)Nc1ccc(-n2nccn2)cc1 | 96.5% (active)
15 | O=C(NCCOc1ccccc1F)C12CC3CC(CC(C3)C1)C2 | 31.1% (inactive)
16 | Clc1ccc2c(Oc3cccc(Br)c3)ccnc2c1 | 0.33% (inactive)
17 | Fc1ccccc1CC1CCN(Cc2nc(-c3cccs3)no2)CC1 | 83.9% (active)
18 | COc1cccc(-c2cnnc(NCCc3ccccc3F)n2)c1 | 19.2% (inactive)
19 | O=C(Cc1csc(NC(=O)NC2CCCCC2)n1)Nc1ccccc1Oc1ccccc1 | -3.55% (inactive)
20 | CC(NC(=O)CCl)c1cc2ccccc2o1 (stereo not drawn) | 58.8% (active)
21 | Cc1cc(=O)[nH]c(-n2nc(C)cc2NC(=O)c2ccc3ccccc3c2)n1 | 94.6% (active)

Row | SMILES | inhibition
22 | NC(=S)N=C1CCN(c2ccccc2)N1 | 93.8% (active)
23 | COCC1(NC(=O)Nc2nc(-c3ccccc3)ns2)CCCC1 | 5.18% (inactive)
24 | CN(Cc1nc(-c2ccc3c(c2)OCO3)no1)CC1COc2ccccc2O1 (stereo not drawn) | inactive
25 | N#Cc1ccc(Nc2ccc(Cl)cc2)cc1 | 3.65% (inactive)
26 | CN(Cc1ccco1)C(=O)NCCc1cccc(Cl)c1 | 49.7% (inactive)
27 | Nc1c(C(=O)CCC(=O)O)oc2ccc(Br)cc12 | 68% (active)
28 | O=C(Cc1cccs1)N1CCC(c2nc(-c3ccc(C(F)(F)F)cc3)no2)CC1 | 67.2% (active)
29 | ON=Cc1cccc(OCc2ccccc2)c1 | -7.21% (inactive)
30 | CC1=C(C)C(=O)C(CCCCC#CCCCC#CCO)=C(C)C1=O | 84.5% (active)
31 | C=CCn1c(SCC(=O)NC(=O)NC)nnc1-c1ccncc1 | -1.24% (inactive)
32 | CC(C)CSc1nnc(-c2cccc([N+](=O)[O-])c2)o1 | 97.8% (active)
33 | NC(=S)Nc1nc2ccccc2s1 | 89.5% (active)
34 | CCn1cc(NC(=O)c2cc3ccc(C(C)(C)C)cc3[nH]2)ccc1=O | -0.51% (inactive)
35 | NC(Cc1ccccc1)c1csc(Nc2cc(Oc3ccccc3)ncn2)n1 (stereo not drawn) | inactive
36 | CCC/C=C/c1cccc(C(=O)NCC)c1 | 79.3% (active)
37 | FC(F)(F)c1cccc(CSc2ncnc3ccccc23)c1 | 38.1% (inactive)
38 | Cc1cc(Br)c(NC(=O)CN(C)Cc2nc3ccccc3s2)c(Br)c1 | 84.4% (active)
39 | CCCNC(=O)C1(C)CCN(Cc2csc(-c3ccc(Cl)cc3)n2)C1 (stereo not drawn) | 30.7% (inactive)
40 | O=S(=O)(Nc1nc2c(F)cc(F)cc2s1)c1ccc(F)cc1F | 73.8% (active)
41 | OCc1ccc(-c2ccc(-c3ccc(CO)s3)o2)s1 | 48.6% (inactive)
42 | Cn1cccc1C1CCCCCN1C(=O)c1ccc(NC2CC2)nc1 (stereo not drawn) | -11.4% (inactive)

Row | SMILES | inhibition
43 | O=C(c1ccco1)N1CCC(Cc2ccc(F)cc2)CC1 | 86.8% (active)
44 | CC(C)c1ccc(C(=O)Nc2sccc2C(=O)N2CCCC2)cc1 | 16.5% (inactive)
45 | CN(C)c1ccc(-c2nc3c(C(=O)NNc4cccc(Cl)c4)cccc3[nH]2)cc1 | 85.1% (active)
46 | C=CCNC(=S)NN=C1CCC=C1CCCCC | 21.5% (inactive)
47 | CC(C)CCOc1ccc(C=C(C#N)C#N)cc1 | 51.5% (active)
48 | Cc1ccc(C(=O)NCC2CCCCC2)c(C2CCN(C(=O)c3ccccc3)CC2)n1 | 31.2% (inactive)
49 | Fc1ccc(Cc2nc(CSc3c(F)c(F)cc(F)c3F)cs2)c(Cl)c1 | 50.2% (active)
50 | CCOC1=CC(=O)N(Cc2ccccc2)C1 | 48.1% (inactive)
51 | CC(NC(=O)c1ccc(Br)o1)C12CC3CC(CC(C3)C1)C2 (stereo not drawn) | 0.12% (inactive)
52 | CNC(=O)Cc1ccc(-c2cc(OC)ccc2F)cc1 | 57.2% (active)
53 | CCc1ccc(/C=C/S(=O)(=O)Nc2onc(C)c2C)cc1 | 68.3% (active)
54 | CC(C)c1nc(CNc2nccc(CCC(F)(F)F)n2)cs1 | 94.8% (active)
55 | C=CCOc1ccc(/C=N\O)cc1Cl | 86.2% (active)
56 | O=C(COc1c(F)c(F)cc(F)c1F)c1ccc[nH]1 | 65.2% (active)
57 | CCOc1ccc(C(=O)Nc2cc(C)nn2-c2nc(C)cc(=O)[nH]2)cc1 | 102% (active)
58 | Cc1ccc(Sc2ccc(NC(=O)Cn3cnnn3)cc2)cc1C | 4.65% (inactive)
59 | CC1Cc2ccccc2N1CCNC(=O)c1cc(Cl)ccc1F (stereo not drawn) | 8.76% (inactive)
60 | CCCCCn1c(=O)c2c(nc3n2CC(C)CN3C2CCCCC2)n(C)c1=O (stereo not drawn) | 92.2% (active)
61 | OCC(O)Cn1c2ccc(Br)cc2c2cc(Br)cc(Br)c21 (stereo not drawn) | 17.8% (inactive)
62 | O=C(NNS(=O)(=O)c1ccc2c(c1)OCCO2)c1cc2c(s1)CCCCC2 | 20.9% (inactive)
63 | COC(=O)C1=C(C(=O)OC)SC(=C2C(=S)C(C)(C)Nc3ccccc32)S1 | 27.1% (inactive)
